Assay results from PubChem BioAssay AID777 (Sanford-Burnham Center for Chemical Genomics, 2007).
About 19,000 (20%) of roughly 96,000 compounds were called active.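 The calls were made as follows: active = blocking of liver enzyme CYP2C9 beyond about 50% at 5 µM (limit read from the data); inactive = the rest.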 Not all results are given here.

target: Cytochrome P450 2C9 (Homo sapiens) (UniProt P11712); assay: blockers of cytochrome P450 2C9 activity – biochemical, luminescence, ADME assay, primary screen (AID 777); conditions: CYP2C9 Supersomes, luciferin-H conversion, at 5 µM, active compounds read high
Sequence (P11712 whole entry, looked up): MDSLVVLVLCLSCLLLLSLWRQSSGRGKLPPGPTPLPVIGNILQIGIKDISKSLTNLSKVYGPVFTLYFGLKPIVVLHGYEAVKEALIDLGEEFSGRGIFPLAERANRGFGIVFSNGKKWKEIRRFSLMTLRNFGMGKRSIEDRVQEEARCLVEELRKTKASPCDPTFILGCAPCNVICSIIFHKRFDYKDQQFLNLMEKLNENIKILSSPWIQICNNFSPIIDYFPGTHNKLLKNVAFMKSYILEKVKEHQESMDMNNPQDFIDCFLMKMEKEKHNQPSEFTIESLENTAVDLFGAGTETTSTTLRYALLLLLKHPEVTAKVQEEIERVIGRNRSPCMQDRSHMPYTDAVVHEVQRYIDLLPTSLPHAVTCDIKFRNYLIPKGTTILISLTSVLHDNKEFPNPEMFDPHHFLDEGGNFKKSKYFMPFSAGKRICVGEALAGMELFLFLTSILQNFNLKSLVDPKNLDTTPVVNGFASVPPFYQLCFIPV

| Compound | inhibition |
| --- | --- |
| COc1ccc(C(=O)C2CN(C)CC2C(=O)c2ccc(OC)cc2)cc1 (configuration not stated) | 12.4% (inactive) |
| CCCCn1c(O)c(C(CC)=NCc2ccco2)c(=O)[nH]c1=O | 56.4% (active) |
| COc1cc(Cn2c(N)c(C(=O)NCc3ccco3)c3nc4ccccc4nc32)cc(OC)c1OC | 100% (active) |
| CNC(=O)N(C)c1nnc(C(C)(C)C)s1 | -22.2% (inactive) |
| CCCCCn1c(=O)c(C(=O)NCc2ccccn2)c(O)c2ccccc21 | 78.1% (active) |
| O=C1NC(=O)C(C/C=C/c2ccccc2)C(=O)N1 | -3% (inactive) |
| O=C(CSC1c2ccccc2-c2ccccc21)N/N=C/c1ccccc1 | 21.3% (inactive) |
| CCOC(=O)C(O)(c1ccc(N)c(OC)c1)C(F)(F)F (configuration not stated) | 25.7% (inactive) |
| Cc1ccc(C)c(NC2=NCCCS2)c1 | -2.6% (inactive) |
| CC(=O)NC(=O)NC(C)Cc1ccccc1 (configuration not stated) | -12.4% (inactive) |
| CC(=NCc1ccc2c(c1)OCO2)c1c(O)[nH]c(=O)[nH]c1=O | -11.9% (inactive) |
| O=C(O)C1CSC(c2cccnc2)N1 (configuration not stated) | -16.9% (inactive) |
| CCCC(C)n1[nH]c(=O)c2c1NC(=O)CSC2c1ccc(OC)c(OC)c1 (configuration not stated) | 1.7% (inactive) |
| Cc1cc(N2C(=O)C3CCCN3C2c2ccc(Cl)c(Cl)c2)no1 (configuration not stated) | 41.4% (inactive) |
| CN1CCN(Cc2ccc(OC(F)(F)F)cc2)CC1 | 3.1% (inactive) |
| COc1ccccc1-n1c(O)c(C=NC2CC2)c(=O)[nH]c1=O | -3.5% (inactive) |
| CCc1nc2ccccc2c(=O)n1-c1cccc(OC)c1 | -4% (inactive) |
| CCOC(=O)c1c(-c2ccccc2)oc2ccc(OC(=O)N(C)C)cc12 | 55% (active) |
| COc1ccc(CN2CCN(c3ccccc3F)CC2)c(OC)c1 | 60.9% (active) |
| O=C(c1cc(S(=O)(=O)N2CCOCC2)ccc1F)N1CCC2(CC1)OCCO2 | -0.4% (inactive) |
| CCC(=NCc1ccco1)c1c(O)n(Cc2ccccc2)c(=O)[nH]c1=O | 35.4% (inactive) |
| Fc1cccc(F)c1CN1CCN(Cc2c(F)cccc2F)CC1 | 7.2% (inactive) |
| CN1CCN(Cc2ccccc2C(F)(F)F)CC1 | 0.4% (inactive) |
| CCOC(=O)c1c(N)n(Cc2ccccc2)c2nc3ccccc3nc12 | 12% (inactive) |
| CCOP(=S)(OCC)SCOC(=O)NCC(=O)OC | 71.1% (active) |
| Cn1c(C(=O)N2CCC(C(=O)N3CCC4(CC3)OCCO4)CC2)cc2sccc21 | -32.3% (inactive) |

| Compound | inhibition |
| --- | --- |
| CCOc1ccc(CN(CCCl)CCCl)cc1C(=O)OC | 97.3% (active) |
| CC(=O)c1ccc(OC(NC(=O)Cc2ccccc2)C(Cl)(Cl)Cl)cc1 (configuration not stated) | 86.4% (active) |
| Cc1cc(C)cc(NC(=S)NC2CC3CCCC(C2)N3Cc2cccs2)c1 (configuration not stated) | 8.1% (inactive) |
| CCOC(=O)c1c(C)c(C(=O)N2CCC3(CC2)OCCO3)c(C)n1CC | 31.2% (inactive) |
| CC1(C)C(c2ccccc2)=NC(c2cccnc2)=[N+]1[O-] | 38.2% (inactive) |
| Cc1ccc(Cn2nnnc2CN2CCC(n3nnc4ccccc43)CC2)cc1 | 93.4% (active) |
| CC(C)c1ccc(OCC(=O)N2CCN(C)CC2)c(Br)c1 | -1.3% (inactive) |
| CCNc1nc2[nH]c(=O)c3c(c2s1)OC(N)=C(C#N)C3c1cccs1 (configuration not stated) | -5.9% (inactive) |
| CC12CN3CC(C)(CN(C1)C3c1cccs1)C2 (configuration not stated) | -10.5% (inactive) |
| O=C(C1CC(=O)N(C2CCCC2)C1)N1CCC2(CC1)OCCO2 (configuration not stated) | 9.5% (inactive) |
| O=C(c1cc(-c2ccncc2)nc2ccccc12)N1CCC2(CC1)OCCO2 | 41.9% (inactive) |
| CC(=NC1CCN(Cc2ccccc2)CC1)c1c(O)n(C)c(=O)n(C)c1=O | 17.4% (inactive) |
| OC(CNC1CCCCC1)c1ccccc1 (configuration not stated) | 28.7% (inactive) |
| O=C(COc1ccc2ccccc2c1)N1CCN(Cc2ccncc2)CC1 | 90.5% (active) |
| O=C1/C(=C\c2ccc3c(c2)OCO3)N2CCC1CC2 | 22.5% (inactive) |
| C/C(CCc1c[nH]c2ccccc12)=N\O | -21.6% (inactive) |
| c1ccc(C2NCc3ccccc3-n3cccc32)cc1 (configuration not stated) | 19.1% (inactive) |
| CC(C)(C)c1ccc(CN2C(=O)CN=C(c3ccccc3)c3ccccc32)cc1 | 18.9% (inactive) |
| CCOC(=O)c1c(N)n(CCN2CCOCC2)c2nc3ccccc3nc12 | 25.6% (inactive) |
| COc1ccc(S(=O)(=O)NCc2ccc(C(=O)N3CCC4(CC3)OCCO4)cc2)cc1 | 4.3% (inactive) |
| CCOC(=O)C1CN(C)CCC1=O (configuration not stated) | 1.1% (inactive) |
| O=C(CN1CCCCC1)Nc1ccc(Br)cc1C(=O)c1ccccc1Cl | 8.7% (inactive) |
| CCCCCCN=C(CC)c1c(O)n(CCCC)c(=O)[nH]c1=O | 93.6% (active) |
| O=c1c2ccccc2nc(-c2ccco2)n1-c1ccc(Br)cn1 | -4.8% (inactive) |
| Cn1c(O)c(C=NCCCC(=O)O)c(=O)n(C)c1=O | -3.8% (inactive) |
| CC(C)c1ccc(O)c(CN2CCN(c3ccccc3)CC2)c1 | 19.1% (inactive) |
